Results from PubChem BioAssay.
Several values for one entry are separate records, joined by “and”; a condition that tells them apart may be missing. Equal entries are not always repeated. Values without a mark were called inactive. No rule for the calls is given here.

test system: Aerobactin synthetase IucA (Klebsiella pneumoniae hvKP1); assay: IucA enzyme inhibition, primary screen, biochemical, Spectrum library (AID 1346200); conditions: malachite green pyrophosphate, A620, at 8 µM, stronger effect = lower value;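 also: 100% = wells without compound and 0% = wells lacking enzyme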

Point of comparison: `C[N+]12CCC(CC1)C(OC(=O)C(O)(c1ccccc1)c1ccccc1)C2` (centres undefined), activity remaining 111%. Against it:
- CC(=O)O[C@H]1CC2CCC3C(CC[C@@]4(C)C3C[C@H]([N+]3(C)CCCCC3)[C@@H]4OC(C)=O)[C@@]2(C)C[C@@H]1[N+]1(C)CCCCC1 (some centres undefined) — higher, 124%
- CCC[C@H](N[C@@H](C)C(=O)N1[C@H](C(=O)O)C[C@@H]2CCCC[C@@H]21)C(=O)OCC — higher, 121%
- O=C(O)c1cc(=O)c(O)c2c(O)c(O)c(O)cc2c1 — lower, 104%
- Cc1ccc(C(=O)C(C)CN2CCCCC2)cc1 (centres undefined) — higher, 113%
- CCCCCCCCCCCC[C@H](C(=O)O)[C@@H](C)C(=O)O — higher, 115%
- CC1(C)S[C@@H]2[C@H](NC(=O)[C@H](N)c3ccccc3)C(=O)N2[C@H]1C(=O)O — lower, 101%
- O=C1C=CC(=O)c2c(O)c(Cl)c(Cl)c(O)c21 — lower, 109%
- C=C1C2=CC(=O)O[C@@H](c3ccoc3)[C@]2(C)CCC1[C@@]1(C)C=CC(=O)C(C)(C)[C@@H]1CC(=O)OC (some centres undefined) — lower, 100%
- CC(O)(P(=O)(O)O)P(=O)(O)O — higher, 119%
- O=c1cc(-c2ccc(O)c(O)c2)oc2ccccc12 — lower, 88.4%
- CC(=O)OC1CCC23CC1(C)CCC2C(C)(C)CC3OC(C)=O (centres undefined) — lower, 105%
- O=C(NC(Cc1cc(=O)[nH]c2ccccc12)C(=O)O)c1ccc(Cl)cc1 (centres undefined) — lower, 106%

For `NCCOB(c1ccccc1)c1ccccc1`, the activity remaining was 97.5% and 103%.
